# Screening results as filed in PubChem.
# Sampled rows, rich in hits. Any-hit rate of the full collection: about 2.4%.
# D2 ag-1 – Beta-Arrestin HTS for Positive Allosteric Modulators of the Human D2 Dopamine Receptor: Agonists; AID 624465, 2012; DiscoveRx PathHunter D2 beta-arrestin, luminescence, 90 min; 100% = 57 uM dopamine signal; 0.084% of 360,000 active; activation, % (concentration not given with the values); D(2) dopamine receptor (Homo sapiens), P14416; in the data active means activation above about 40%
# Target sequence (P14416 whole entry, looked up): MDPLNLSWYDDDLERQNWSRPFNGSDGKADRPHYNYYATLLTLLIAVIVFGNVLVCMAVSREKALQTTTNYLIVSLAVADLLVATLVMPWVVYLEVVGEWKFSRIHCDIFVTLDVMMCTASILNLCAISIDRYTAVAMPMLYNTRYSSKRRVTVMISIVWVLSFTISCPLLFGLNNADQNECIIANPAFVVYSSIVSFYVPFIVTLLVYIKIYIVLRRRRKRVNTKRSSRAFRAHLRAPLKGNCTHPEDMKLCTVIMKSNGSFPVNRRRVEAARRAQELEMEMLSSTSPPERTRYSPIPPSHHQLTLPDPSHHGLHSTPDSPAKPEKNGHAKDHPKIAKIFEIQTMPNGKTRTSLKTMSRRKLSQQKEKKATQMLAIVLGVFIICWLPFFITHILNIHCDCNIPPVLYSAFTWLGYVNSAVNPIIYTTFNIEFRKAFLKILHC
#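 Agonist mode: compounds alone added to overnight-plated D2 PathHunter cells for 90 min at 37 C, with 57 uM final dopamine (EC100) defining full response. Beta-arrestin recruitment detected by chemiluminescent reagent, read after 1 h at ambient temperature.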
# D2 PAM-1 – HTS Assay for Positive Allosteric Modulators of the Human D2 Dopamine Receptor: Primary Screen for Potentiators; 0.34% of 340,000 active; HEK293 T-REx D2, calcium flux, EC20 dopamine potentiation; AID 485347, 2010; potentiation, % at 10 µM;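 active means potentiation over 3 SD above the plate norm, cut at about 30% in these data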; further: 0% is about no effect
#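 Calcium flux readout, no-wash dye, 1 read/s. Inducible HEK293 Trex D2 line, overnight 30 C. Compound alone 180 s (agonist flags), then EC20 dopamine, another 180 s to score potentiation.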
# D2 antagonist – HTS Assay for Allosteric Antagonists of the Human D2 Dopamine Receptor: Primary Screen for Antagonists | D(2) dopamine receptor (Homo sapiens), P14416 | inhibition, % at 10 µM | AID 485344, 2010 | HEK293 TREx D2 cells, calcium flux, dopamine EC80 | 2% of 340,000 active; in the data active means inhibition above about 30%; inactive means below that, where a call was filed; further: 0% is about no effect
#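 HEK293 T-REx D2 cells, tet-induced, calcium dye no-wash. Cpd pintool add, 180 s kinetic, then EC80 DA, 180 s kinetic. Ca flux read.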
# D2 PAM-2 – Beta-Arrestin HTS for Positive Allosteric Modulators of the Human D2 Dopamine Receptor: Potentiators; D(2) dopamine receptor (Homo sapiens), P14416; DiscoveRx D2 beta-arrestin cells, luminescence, 90 min; 100% = 57 uM dopamine signal; potentiation, % (concentration not given with the values); 0.23% of 360,000 active; AID 624464, 2012; in the data active means potentiation above about 50%
#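 PathHunter D2 cells, attached overnight at 37 deg C, received compound in DMSO plus dopamine at EC20 (50 nM final) for 90 min at 37 deg C. Beta-arrestin recruitment was read as luminescence after 1 h with detection reagent at ambient temperature.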
# D2 ag-2 – HTS Assay for Allosteric Agonists of the Human D2 Dopamine Receptor: Primary Screen for Agonists; D(2) dopamine receptor (Homo sapiens), P14416; HEK293 T-REx D2 cells, calcium flux agonist mode; activation, % at 2 µM; 0.53% of 340,000 active;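 active means activation over 3 SD above normal in the single-dose calcium agonist read, cut at about 30% in these data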; further: 0% is about no effect
#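 Calcium-flux readout, 1 cycle/sec over 180 s following compound pin transfer, in inducible HEK293 Trex D2 cells (force-coupled); dopamine controls included. Positive calcium responses during this window marked compounds as potential agonists.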
# * = called active by the depositor; ? = inconclusive; nt = no result shown; ! = a repeat was not active.
SMILES,D2 ag-1,D2 PAM-1,D2 antagonist,D2 PAM-2,D2 ag-2
Cc1cccc(N2CCN(CCc3ccccc3)CC2)c1C,-8,10,-18,-26,-1
CC1OC(C[N+](C)(C)C)CC1O (stereo not drawn),-1,4,-15,-1,0
Cc1[nH]c2ccccc2c1C(=O)CN1CC=C(c2ccccc2)CC1,-3,-28,10,-8,3
CCc1ccc(NC(=O)c2cccn(Cc3cccc([N+](=O)[O-])c3)c2=O)cc1,nt,-1,nt,nt,15
COc1ccc(C2CN(C)CC2C(=O)c2ccc(F)cc2)cc1Cl (stereo not drawn),0,-35,69*,-13,0
CCC1(C)OC(c2ccccc2)=C/C(=C/C=C2C(=O)NC(=O)NC2=O)O1 (stereo not drawn),0,-9,43*,-15,15
N=Cc1c(O)n(-c2ccccc2)c(=O)n(-c2ccccc2)c1=O,-6,24,-9,64*,1
Cc1ccccc1OCC(=O)N1CCN(CCc2ccccn2)CC1,nt,-11,nt,nt,1
Cc1ccsc1C(=O)C1CCCN(Cc2cc(C(C)C)n[nH]2)C1 (stereo not drawn),0,-32,80*,-16,-1
CCNC(=O)NC(=O)C(C)OC(=O)c1c(C)nn(Cc2ccccc2)c1Cl (stereo not drawn),1,1,40*,-3,-1
COc1cc(OC)c(OC)cc1CN1CCN(C(=O)COc2ccc3ccccc3c2)CC1,-6,-5,-13,-10,0
CCN1C(=O)CC(c2cccnc2)=Nc2ccccc21,1,3,31*,-10,1
CN1CCN(c2c(F)cc([N+](=O)[O-])c(N)c2Br)CC1,-4,-19,35*,-16,0
O=C(Nc1ccon1)c1cccn(Cc2cccc([N+](=O)[O-])c2)c1=O,nt,20,nt,nt,0
CCN1CC=C(c2c[nH]c3ccccc23)CC1,-3,-21,83*,-38,0
O=S1(=O)N(Cc2ccccc2)CCCN1Cc1cccc(Cl)c1,nt,-6,nt,nt,1
Fc1ccccc1CCNCc1cccc2ccccc12,-4,-33,31*,-35,0
CCn1c(O)c(C=Nc2ccc(N3CCOCC3)cc2)c(=O)n(CC)c1=S,0,-2,14,12,35*
COC(=O)C1=C(c2ccc(-c3ccccc3)c(F)c2)C[C@@H]2CC[C@H]1N2C(=O)NCC1CC1,2,-10,-16,-85,1
CN(C)C1(CNC(=O)Nc2ccc(Cl)c(Cl)c2)CCCCC1,-2,-34,54*,-15,3
O=C(COc1ccccc1F)N1CCN(Cc2cc(=O)n3nc(-c4ccccc4Cl)sc3n2)CC1,nt,8,nt,nt,0
CSc1ncc(C(=O)Nc2ccc(Cl)cc2C(=O)c2ccccc2)c(C)n1,nt,-1,nt,nt,-1
CCOC(=O)C1CCCN(c2ccc([N+](=O)[O-])c3nonc23)C1 (stereo not drawn),4,-8,52*,-15,135*
CN(C)C1(CNC(=O)c2ccc(NS(=O)(=O)c3ccc(Cl)c(Cl)c3)cc2)CCCCC1,-1,0,8,-3,1
Cc1ccc(N2C(=O)NC(=O)/C(=C\C=C\c3ccco3)C2=O)cc1,0,0,nt,-3,nt
SMILES,D2 ag-1,D2 PAM-1,D2 antagonist,D2 PAM-2,D2 ag-2
Cc1ccc(NC(=O)N(Cc2ccc3c(c2)OCO3)C2CCN(Cc3ccccc3)CC2)cc1Cl,nt,nt,nt,nt,4
Cn1c(=O)n(C)c2cc(CNCCc3ccccc3)ccc21,nt,nt,nt,nt,3
COc1ccccc1OCCCn1cc(C(=O)c2ccco2)c2ccccc21,-4,-1,-10,-6,2
C[C@@H]1CC[C@H]2[C@@H](C)C(=O)O[C@@H]3O[C@@]4(C)CC[C@@H]1[C@]32OO4,?,10,3,64*,0
Cc1ccc(C(C)C)c(OCC(=O)N2CCN(CCc3ccncc3)CC2)c1,nt,4,nt,nt,0
CCNC(=O)NC(=O)C(C)OC(=O)c1c(C)nn(Cc2ccccc2Cl)c1Cl (stereo not drawn),0,-5,5,-10,-1
Cc1ccc(-n2c(O)c(C=N)c(=O)n(-c3ccc(C)cc3)c2=O)cc1,1,-1,-4,-8,1
Cc1nnc(NC(=O)c2cccn(Cc3ccccc3F)c2=O)s1,nt,2,nt,nt,2
CCN1/C(=C\C=C\C2=[N+](CC)c3ccccc3C2(C)C)C(C)(C)c2ccccc21,-8,-17,21,-37,50*
Clc1ccc(C(OCCN2CCCCC2)c2ccccc2)cc1 (stereo not drawn),-6,-20,43*,0,0
Cc1cccc(CN2C(=O)CN=C(c3ccccc3)c3cc(Cl)ccc32)c1,nt,-2,nt,nt,1
O=C(c1ccc2c(c1)N(Cc1ccc(F)cc1Cl)C(=O)c1ccccc1S2)N1CCC2(CC1)OCCO2,nt,-5,nt,nt,0
COc1ccc(C(=O)C2CCCN(C3CSCCSC3)C2)c(OC)c1 (stereo not drawn),2,-15,57*,-18,1
Cc1ccc(-n2c(=O)[nH]c3ccc(Br)cc3c2=O)cc1,nt,-5,nt,nt,0
Cc1ccc(Cn2cccc(C(=O)Nc3ccc4c(c3)OCCO4)c2=O)cc1,nt,-1,nt,nt,-1
Cc1oc(-c2ccc(Cl)cc2)nc1CN1C(=O)CN=C(c2ccccc2)c2ccccc21,nt,-4,nt,nt,nt
COc1cccc(O)c1CN1CCCC(C(=O)c2sccc2C)C1 (stereo not drawn),-4,-18,8,-32,0
Cc1cccc(NC(=O)Cn2cc(C(=O)c3ccccc3)c3ccccc32)c1,nt,-3,nt,nt,0
CN1C(=O)C(=Cc2cn(CC(=O)N3CCCC3)c3ccccc23)C(=O)N(C)C1=O,-3,31*,30*,-5,-1
CCc1nc(SC)ncc1C(=O)Nc1ccc(Cl)cc1C(=O)c1ccccc1,nt,nt,nt,nt,-1
COc1ccc(OCC(=O)N2CCN(Cc3ccc(SC)cc3)CC2)cc1,-2,34*!,46*,0,0
COc1ccc2c(c1O)-c1c(OC)c(OC)cc3c1[C@H](C2)N(C)CC3,-7,-3,14,-30,0
CN1CC=C(c2c[nH]c3ccccc23)CC1,-2,-22,75*,-13,0
Cn1c(O)c(C=Nc2ccc(F)cc2)c(=O)[nH]c1=O,0,-7,35*,4,-1
c1cc2n(c1)-c1c(ccc3c1OCO3)CNC2c1ccc2c(c1)OCO2 (stereo not drawn),-5,1,51*,-36,0
COc1ccc(OC)c(CN2CCCC(C(=O)c3sccc3C)C2)c1 (stereo not drawn),-4,-25,51*,-26,0
CCC(C)N1C(=O)NC(=O)C2(Cc3c(ccc4ccccc34)N(C)C2)C1=O (stereo not drawn),8,10,-27,77*,-1
